Rango-impB inh: prevents formation of the Rango-importin beta complex; hit rate 0.031% among 340,000; Q14974; Potency, µM (highest dose often 92.2 µM), for inactives: at the highest dose inhibition of complex formation; Rango CFP/YFP FRET sensor + importin beta, 45 min; calls by dose curve;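 note: 0% = DMSO wells and 100% = buffer wells lacking importin beta; nearly all actives have a fitted effect of over 15% in size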
Target sequence (Q14974 whole entry, looked up): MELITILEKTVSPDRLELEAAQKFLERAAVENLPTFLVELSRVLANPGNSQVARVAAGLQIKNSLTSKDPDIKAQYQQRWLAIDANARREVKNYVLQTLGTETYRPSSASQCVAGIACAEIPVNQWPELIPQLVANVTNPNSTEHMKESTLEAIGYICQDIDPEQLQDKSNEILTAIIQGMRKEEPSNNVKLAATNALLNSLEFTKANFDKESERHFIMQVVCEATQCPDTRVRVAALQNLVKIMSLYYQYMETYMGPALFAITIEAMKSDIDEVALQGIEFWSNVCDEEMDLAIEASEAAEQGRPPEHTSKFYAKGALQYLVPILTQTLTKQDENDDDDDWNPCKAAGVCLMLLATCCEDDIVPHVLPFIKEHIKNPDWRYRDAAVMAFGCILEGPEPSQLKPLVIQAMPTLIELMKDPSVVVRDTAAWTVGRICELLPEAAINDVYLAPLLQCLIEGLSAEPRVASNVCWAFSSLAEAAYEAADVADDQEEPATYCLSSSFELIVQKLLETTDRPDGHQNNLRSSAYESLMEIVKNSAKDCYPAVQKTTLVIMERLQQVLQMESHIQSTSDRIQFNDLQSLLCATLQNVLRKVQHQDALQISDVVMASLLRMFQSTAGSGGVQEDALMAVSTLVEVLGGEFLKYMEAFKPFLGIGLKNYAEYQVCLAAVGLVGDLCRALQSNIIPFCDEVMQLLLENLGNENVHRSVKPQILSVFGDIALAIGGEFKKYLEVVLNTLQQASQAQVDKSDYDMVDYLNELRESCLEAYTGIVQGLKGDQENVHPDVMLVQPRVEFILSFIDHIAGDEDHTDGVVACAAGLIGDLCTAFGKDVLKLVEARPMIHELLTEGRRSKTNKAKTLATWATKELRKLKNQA
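FRET biosensor Rango (snurportin 1 IBB between N-terminal EYFP and C-terminal Cerulean), 50 nM in PBS/1 mM DTT/0.02% Tween-20/0.1% BSA, preincubated 5 min RT with compound; 0.125 microM importin beta added, 45 min RT, CFP/YFP FRET ratio read.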
Rango dissoc inh: prevents RanGTP from dissociating the Rango-importin beta complex; O95149+P62826; Biochemical FRET Rango-importin beta, RanGTP-induced dissociation; Potency, µM (highest dose often 46.1 µM), for inactives: top-dose activity change, negative = inhibition; hit rate 0.071% among 340,000; calls by dose curve; note: % of control where 0% means no effect; nearly all actives have a fitted effect of over 45% in size
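Compounds preincubate 5 min with complex of recombinant Rango and importin beta in PBS with 1 mM DTT. Ran (0.6 uM) loaded with 2 mM GTP plus 0.2 uM RCC1 starts dissociation; FRET is recorded 45 min later.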
A549 tox-1: kills or reduces viability of A549 cells in Nrf2 counter-screen; hit rate 0.16% among 390,000; AID 504648; A549 ARE-Fluc cells, CellTiter-Fluor viability, 18-24 h; Potency, µM (titrated, usually from 46 µM), for the others: at the highest dose activity change, negative = cytotoxicity, hits mostly inhibitors; note: % is set by controls: 0 for no effect and ±100 for the full control effect
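Cytotoxicity counterscreen: CellTiter-Fluor fluorescence was measured in A549 ARE_Fluc cells after 18-24 h of compound exposure in a concentration series. The subsequent BugLite luminescent read reports ARE-luciferase activity.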
Nrf2 inh: Nrf2 pathway inhibition; AID 504444; Potency, µM (series often up to 46 µM), inactives show at the top dose activity change, negative = inhibition, actives largely listed as inhibitors; hit rate 2.1% among 360,000; A549 ARE-Fluc reporter, luciferase luminescence, 18-24 h; note: % is set by controls: 0 for no effect and ±100 for the full control effect; nearly all actives have a fitted effect of over 60% in size
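Cells were seeded and rested 2 h, then exposed to compounds for 18-24 h. CellTiter-Fluor was read first as a viability measure. BugLite was added 15 min before the final luminescent read of ARE-luciferase activity in A549 cells.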
Nrf2 ARE act: activates Nrf2 signaling; AREc32 ARE-luciferase reporter (MCF7-derived line), luminescence, 24 h; Potency, µM (highest dose often 46.1 µM), without a hit: at the top dose activation, actives largely listed as activators; hit rate 0.31% among 410,000; AID 624171; note: % of control where 0% means no effect; nearly all actives have a fitted effect of over 65% in size
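Quantitative high-throughput format: AREc32 reporter cells, 1000 per well, received compound by pin transfer and were incubated 24 hr at 37 deg C, 5% CO2, before Steady-Glo luminescence detection.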
FLuc counter 3: blocks purified firefly luciferase in Nrf2 counterscreen. shares compounds with Nrf2 inh. purified firefly luciferase, luminescence inhibition. Potency, µM (series often up to 57.5 µM), without a hit: at the highest dose activity change, negative = inhibition, usual class: inhibitors. hit rate 4% among 1,400; note: % is set by controls: 0 for no effect and ±100 for the full control effect; nearly all actives have a fitted effect of over 65% in size
A549 tox-2: counter-screen for Nrf2 inhibitors: cytotoxicity in A549 ARE cells. shares compounds with Nrf2 inh. A549 ARE-Fluc cells, cytotoxicity counterscreen. Potency, µM (top dose mostly 46.1 µM), for inactives: at the highest dose activity change, negative = cytotoxicity, usual class: inhibitors. hit rate 2% among 1,400. AID 720523;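 note: cells exposed to compounds for 18 to 24 hours; % is set by controls: 0 for no effect and ±100 for the full control effect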
Nrf2 ARE inh: Nrf2 inhibition confirmed, A549 ARE-luciferase; shares compounds with Nrf2 inh; A549 ARE-firefly luciferase reporter, luminescence; Potency, µM (series often up to 46.1 µM), inactives show at the highest dose activity change, negative = inhibition, hits mostly inhibitors; hit rate 74% among 1,400; note: % is set by controls: 0 for no effect and ±100 for the full control effect; nearly all actives have a fitted effect of over 65% in size
* hit, by the source's call; ? = inconclusive; nt = no result shown. Shown are actives, neighbours in structure and some others; about 2.3% of the full set was active somewhere. Unless noted, calls come from the whole dose curve; as a rule, active = well fitted curve in the direction sought with a large enough effect; inconclusive = small, poorly fitted or top-dose-only effect, or another doubt; inactive = no such curve, though single readings can be large; an effect the other way counts as inactive or inconclusive. Potency is the fitted concentration of half-maximal effect.

SMILES	Rango-impB inh	Rango dissoc inh	A549 tox-1	Nrf2 inh	Nrf2 ARE act	others
CCCOc1ccc(C(=O)Nc2ccc(-c3cc4ccccc4oc3=O)c(C)c2)cc1	nt	nt	-6.7%	5.8µM*	6.9%
Cc1cc(S(=O)(=O)NC(C)C)ccc1OCC(=O)N1CCN(Cc2ccc3c(c2)OCO3)CC1	2.2%	-11.3%	-28.6%	9.2µM*	3.3%	FLuc counter 3=-1.9%;A549 tox-2=-3.4%;Nrf2 ARE inh=-23.6%
COC(=O)C1=C(c2ccc(-c3ccccc3)c(F)c2)C[C@@H]2CC[C@H]1N2C(=O)N1CCCCC1	0.4%	5.6%	-20.8%	?	3.8%
C/C(=C\c1ccc(N(C)C)cc1)[N+](=O)[O-]	-1.2%	3.8%	?	23.1µM*	?
O=C(Nc1ccc(OC(F)(F)F)cc1)C1CCN(S(=O)(=O)c2cccs2)CC1	nt	nt	-11.0%	?	5.3%
C[C@]12CCC3[C@@H](CC[C@@H]4C[C@H](O)CC[C@]34C)[C@@H]1CCC2=O (stereo partly specified)	-0.2%	-7.9%	0.0%	-11.5%	-0.5%
Cc1ccccc1-[n+]1c(-c2ccccc2)cc(-c2ccccc2)cc1-c1ccccc1	-3.2%	-0.8%	?	11.6µM*	-1.1%
Oc1ccccc1-[n+]1c(-c2ccccc2)cc(-c2ccccc2)cc1-c1ccccc1	-0.3%	-6.6%	-7.3%	-0.7%	5.3%
COc1ccc(C(=O)Nc2cccc(S(=O)(=O)NCc3ccco3)c2)cc1	-2.1%	-7.9%	-6.3%	?	1.7%
O=C(NCCc1ccccc1)[C@@H]1CC=C[C@@H]2CCN(Cc3ccc(Cl)c(Cl)c3)C(=O)[C@@H]21	0.0%	-8.2%	-23.8%	?	0.2%
COC(=O)C1=C(c2ccc(-c3ccccc3)c(F)c2)C[C@@H]2CC[C@H]1N2C(=O)N1CCC(O)CC1	2.4%	4.6%	-1.3%	?	4.0%
COC(=O)C1=C(c2ccc(-c3ccccc3)c(F)c2)C[C@@H]2CC[C@H]1N2C(=O)N1CCC(C)CC1	0.4%	13.6%	-7.2%	16.4µM*	0.5%
COc1ccc(-[n+]2c(-c3ccccc3)cc(-c3ccc(C)cc3)cc2-c2ccccc2)cc1	-2.0%	-9.7%	?	20.6µM*	0.2%
Cc1ccc(NC(=O)COc2ccc(-c3nn(C)c(=O)c4ccccc34)cc2)cc1	nt	nt	-6.4%	?	-0.4%
CCN(CC)C(=O)c1ccc(NC(=O)CCn2nc(-c3ccc(Cl)cc3)c3ccccc3c2=O)cc1	nt	nt	-15.4%	25.9µM*	-0.6%
COC(=O)C1=C(c2ccc(-c3ccccc3)c(F)c2)C[C@@H]2CC[C@H]1N2C(=O)N1CCCC1	-0.7%	5.1%	-1.3%	20.6µM*	0.6%
COC(=O)C1=C(c2ccc(-c3ccccc3)c(F)c2)C[C@@H]2CC[C@H]1N2C(=O)N1CCc2cc(OC)c(OC)cc2C1	-0.4%	-8.0%	-14.4%	16.4µM*	3.1%
CC(C)NS(=O)(=O)c1ccc(OCC(=O)N2CCN(Cc3ccc4c(c3)OCO4)CC2)c(Cl)c1	11.8%	-0.1%	-16.3%	?	2.5%
O=C(CN1CCN(S(=O)(=O)c2cc(Br)ccc2Br)CC1)NCc1ccccc1Cl	-2.2%	1.1%	-14.6%	?	2.8%
COc1ccc(CCNC(=O)c2ccc3c(c2)CCN3S(=O)(=O)c2ccc(C)cc2)cc1OC	nt	nt	-2.9%	?	4.3%

High-throughput results (PubChem)
